Source: PubChem BioAssay AID2711 (National Center for Advancing Translational Sciences (NCATS), 2010)
Some of the results follow. Inconclusive results are not listed. Activity calls are given as the source filed them. The call rests on the fitted dose curve; in most records, active means well fitted inhibition curve with a large enough effect; inconclusive means small, poorly fitted or top-dose-only effect; inactive means no such curve, though single readings can be large or run the other way.

Assay: Counterscreen for RECQ1 Inhibitors: ADP Fluorescence Polarization Displacement Assay; further: nearly all actives have a fitted effect of over 45% in size
Details: series mostly up to 228 µM; activity change, negative = inhibition: at the top concentration
From the text: In order to gain further insight into the mode of action of the RECQ1 screening hits, we have profiled them in a set of miniaturized fluorescence polarization assays designed to report on compounds which competitively displace either co-substrate (ATP or DNA). The appropriate fluorescently-labeled probe was used: BODIPY Texas Red-labeled ADP was expected to be competed off by ATP-competitive inhibitors, while single-TAMRA labeled forked-duplex or short single-stranded DNA molecules served as probes for DNA-competitive compounds.
Three uL of reaction buffer (25 mM Tris-HCl (pH 8.0), 5 mM NaCl, 2 mM MgCl2, 1mM DTT, 0.01% Tween- 20, and 2.5 ug/ml poly(dI-dC), containing 300 nM RECQ1 and 500 nM BODIPY Texas Red-ADP (Invitrogen) were dispensed into a 1536-well Greiner black assay plate via solenoid-valve based nanoliter dispensers; 500 nM BODIPY Texas Red-ADP without RECQ1 protein served as a fully-displaced control. Compounds (23 nl each in columns 5-48) were transferred via a Kalypsys pintool equipped with a 1536-pin array. The plates were incubated for 15 min at room temperature and were then transferred into a ViewLux high-throughput CCD imager, where the endpoint fluorescence polarization was measured using 525 nm excitation and 598 nm emission protocol.
On the % scale 0 is the no-effect control and ±100 the full control effect; potency means the concentration at half of the fitted maximal effect.

Row | SMILES | activity change, negative = inhibition | Potency
1 | CC(=O)Nc1ccc(Nc2c3ccccc3nc3ccccc23)cc1 | 34.5% [at 91.9 µM] (inactive) | 
2 | O=C(NC(Cc1ccccc1)C(=O)N1CCCC1C(=O)O)c1ccccc1 (configuration not stated) | -0.948% (inactive) | 
3 | O=C(O)CCn1c(SCc2cc(=O)n3ccccc3n2)nc2ccsc2c1=O | 0.643% (inactive) | 
4 | CC1Cc2ccccc2N1C(=O)CSc1nnc(-c2ccc(S(=O)(=O)N3CCCC3)cc2)n1C (configuration not stated) | 3.82% (inactive) | 
5 | CC(C)C1N=C2c3ccccc3N=C(SCC(=O)c3ccc(O)c(O)c3)N2C1=O (configuration not stated) | -10.2% [at 91.9 µM] (inactive) | 
6 | O=C(NC(Cc1c[nH]c2ccccc12)C(=O)O)/C(=C/c1ccco1)NC(=O)c1ccccc1 (configuration not stated) | 8.72% (inactive) | 
7 | O=C(CCn1nnc2ccccc2c1=O)N[C@@H](Cc1c[nH]c2ccccc12)C(=O)O | 6.93% (inactive) | 
8 | O=C(NCc1ccccc1)C1=C[C@@H](C2CCCCC2)C[C@@H](OCc2ccc(CO)cc2)O1 | -3.38% [at 91.9 µM] (inactive) | 
9 | O=C(N/N=C/c1sc(N2CCCCC2)nc1-c1cccs1)c1cccnc1 | 59.1% [at 91.9 µM] (inactive) | 
10 | O=C(OCC1O[C@@H](OC(=O)c2cc(O)c(O)c(O)c2)[C@@H](OC(=O)c2cc(O)c(O)c(O)c2)[C@@H](OC(=O)c2cc(O)c(O)c(O)c2)[C@@H]1OC(=O)c1cc(O)c(O)c(O)c1)c1cc(O)c(O)c(O)c1 (some centres not stated) | -12.5% [at 91.9 µM] (inactive) | 
11 | c1ccc(CSc2nnc(-c3ccco3)c(-c3ccco3)n2)cc1 |  | 50.1 µM (active)
12 | COc1cc(C2C(C(=O)c3ccc(C)o3)=C(O)C(=O)N2CCc2ccccc2)ccc1O (configuration not stated) | 6.79% (inactive) | 
